# An excerpt weighted towards active compounds, which were near 5.5% of everything screened.
# Gal4-VP16 FLuc: VP16 counterscreen qHTS for inhibitors of ROR gamma transcriptional activity | Drosophila S2 Gal4-VP16 UAS-luciferase, luminescence, 20 h | Potency, µM (series often up to 53.6 µM), inactives show top-dose activity, negative = inhibition, most hits filed as inhibitors | hit rate 3.5% among 310,000 | AID 2546, 2010;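 note: Gal4-VP16 expression switched on by copper sulfate through the metallothionein promoter; % is set by controls: 0 for no effect and ±100 for the full control effect; nearly all actives have a fitted effect of over 50% in size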
# Chronic BCR inh: qHTS Assay to Find Inhibitors of Chronic Active B-Cell Receptor Signaling; ABC-DLBCL IkBa-CBG/CBR reporter, luminescence ratio, 4 h; Potency, µM (top dose mostly 46.1 µM), for inactives: at the top dose activity change, negative = inhibition, usual class: inhibitors; hit rate 0.05% among 340,000; AID 493014, 2011; active = well fitted inhibition curve with a large enough effect in the signal ratio, with a control signal flat, not every such curve was filed as active; inconclusive = small, poorly fitted or top-dose-only effect, or effect the other way, or a change in a side signal; the % refers to the signal ratio;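 note: plate controls were basal doxycycline-induced cells for no effect and cells given 10 µM MG132 for full effect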
#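 Cell line TMD8 (human ABC DLBCL), stably expressing tet-inducible CBG68-IkBa fusion and CBR; IMDM/0.5% FBS; cpd up to 46 uM; dox induction, 4 h, 37C/5% CO2; dual luminescence; green/red ratio; MG132 control.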
# Integrin act MD: qHTS for Activators of Integrin-Mediated Alleviation for Muscular Dystrophy | alpha7betagal myoblasts, beta-gal FDG fluorescence, 48 h | Potency, µM (titrated, usually from 38.3 µM), inactives show at the top dose activation, usual class: activators | hit rate 0.064% among 350,000;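 note: 100% = response of the positive control SU9516; nearly all actives have a fitted effect of over 60% in size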
#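 alpha7betagal+/- myoblasts (passage 13, 250/well) treated 48 h at 37C with compounds at 1:260 dilution of DMSO stock. Lysed, then beta-galactosidase activity read as FDG fluorescence (ex 480/em 540) after 30 min, with pre-read for autofluorescence.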
# Mito fusion act: qHTS Assay for Small Molecule Inhibitors of Mitochondrial Division or Activators of Mitochondrial Fusion; S. cerevisiae fusion-defective mutant growth rescue, CellTiterGlo 48 h; Potency, µM (series often up to 46.1 µM), for the others: at the top dose growth rescue (activation), usual class: activators; hit rate 0.23% among 320,000; AID 485298, 2010; note: % of control where 0% means no effect; nearly all actives have a fitted effect of over 45% in size
#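 Growth-rescue viability read-out: after 48 h at the non-permissive 37C in glycerol/ethanol YPEG, yeast mitochondrial fusion mutants are measured by CellTiterGlo luminescence; compounds (23 nl pinned per well) restoring growth score as division inhibitors or fusion activators.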
# uPA generation: qHTS for Inhibitors of Cell Surface uPA Generation; cell surface uPA generation assay, qHTS; AID 540303, 2011; hit rate 0.31% among 330,000; Potency, µM (top dose mostly 38.3 µM), for inactives: top-dose activity change, negative = inhibition, usual class: inhibitors; active = well fitted inhibition curve with a large enough effect; inconclusive = small, poorly fitted or top-dose-only effect; inactive = no such curve, though single readings can be large or run the other way; tested in mouse RAW 264.7 cells; note: % is set by controls: 0 for no effect and ±100 for the full control effect; nearly all actives have a fitted effect of over 55% in size
# RORgamma inh: qHTS for inhibitors of ROR gamma transcriptional activity. Nuclear receptor ROR-gamma (Mus musculus), P51450. Potency, µM (top dose mostly 53.6 µM), for inactives: at the top dose activity change, negative = inhibition, most hits filed as inhibitors. Drosophila S2 Gal4-RORgamma UAS-luciferase reporter, 20 h. hit rate 5.4% among 310,000; note: % is set by controls: 0 for no effect and ±100 for the full control effect; nearly all actives have a fitted effect of over 60% in size
# Target sequence (P51450 whole entry, looked up, the tested form may be a part): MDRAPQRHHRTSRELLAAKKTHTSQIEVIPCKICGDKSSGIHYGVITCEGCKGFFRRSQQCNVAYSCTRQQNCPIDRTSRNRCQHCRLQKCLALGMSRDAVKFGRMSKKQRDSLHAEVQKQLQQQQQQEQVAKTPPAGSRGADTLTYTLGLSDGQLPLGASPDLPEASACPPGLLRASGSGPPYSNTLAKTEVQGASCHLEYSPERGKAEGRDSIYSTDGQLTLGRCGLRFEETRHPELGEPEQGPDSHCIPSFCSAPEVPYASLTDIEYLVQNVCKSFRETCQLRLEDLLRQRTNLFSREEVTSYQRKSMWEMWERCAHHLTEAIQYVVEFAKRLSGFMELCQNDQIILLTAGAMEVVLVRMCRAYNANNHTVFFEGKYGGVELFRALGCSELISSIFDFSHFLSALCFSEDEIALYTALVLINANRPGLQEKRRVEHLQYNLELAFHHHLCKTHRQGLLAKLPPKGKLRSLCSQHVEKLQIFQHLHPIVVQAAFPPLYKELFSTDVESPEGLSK
#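 Stably transfected Drosophila Schneider cells are the test system, with ROR gamma fused to Gal4 and luciferase under UAS control; luminescence is read after 20 hr of 700 uM copper sulfate induction at ambient temperature.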
# * marks the source's active call; other numbers are inactive results; ? = inconclusive; . = no result given; ! = not active in a repeat; [ ] = another dose, or the depositor's remark. Unless noted, calls come from the whole dose curve; as a rule, active = well fitted curve in the direction sought with a large enough effect; inconclusive = small, poorly fitted or top-dose-only effect, or another doubt; inactive = no such curve, though single readings can be large; an effect the other way counts as inactive or inconclusive. Potency is the fitted concentration of half-maximal effect.
SMILES,Gal4-VP16 FLuc,Chronic BCR inh,Integrin act MD,Mito fusion act,uPA generation,RORgamma inh
CCc1ccc(NC(=O)CSC2=Nc3ccccc3C3=NC(CCC(=O)NCCc4ccccc4)C(=O)N23)cc1 (centres undefined),.,-17%,.,.,.,.
CCOc1cc(NC(=S)NCCCN2CCOCC2)c(OCC)cc1NC(=O)c1cccc(C)c1,-4%,3%,0%,1%,3%,-16%
Cc1cc(C)c(C)c(S(=O)(=O)N2CCN(c3ccccn3)CC2)c1C,6%,-10%,20%,?,7%,-15%
COc1ccc(NC(=O)c2cc(C(C)C)on2)c(OC)c1,7.1µM*,?,0%,-12%,-14%,?
CCOc1cccc(CN2CCC(n3nccc3NC(=O)C3CC3)CC2)c1O,7%,1%,-39%,1%,1%,-3%
O=C(NC(=O)N1CCN(c2cccc(Cl)c2)CC1)c1ccc(Cl)cc1,?,?,-9%,-2%,-3%,16µM*
Cc1ccc(C)c(OCCCC(C)(C)C(=O)O)c1,20µM*!,?,.,?,3%,-5%
Cn1c(=O)c2c(ncn2CC(=O)OCC(=O)NCc2ccc(F)cc2)n(C)c1=O,.,.,-15%,.,.,.
CN(C)c1ccc(-c2ccncc2)cc1,14%,1%,.,-3%,.,-17%
O=[N+]([O-])c1ccc(O)c(C(C#Cc2ccccc2)N2CCOCC2)c1 (centres undefined),-5%,?,-16%,0%,-2%,38%
COc1ccc(N2CCN(C(=O)c3cn(Cc4ccccc4)nc3-c3cccnc3)CC2)cc1,.,?,20%,2%,-10%,.
O=C(Nc1ccc(-c2nc3ccccc3o2)cc1)c1ccc(N2CCOCC2)c([N+](=O)[O-])c1,10µM*,5%,-31%,-2%,3%,?
CC1C(NC(=O)/C(=N/OC(C)(C)C(=O)O)c2csc(N)n2)C(=O)N1S(=O)(=O)O (centres undefined),-12%,.,.,.,.,-19%
COc1cccc(NC(=S)N2CCN(C/C=C/c3ccccc3)CC2)c1,?,1%,-4%,-11%,.,10µM*
O=C(NNC(=S)Nc1ccc(Cl)cc1Cl)c1ccc(N2CCOCC2)c([N+](=O)[O-])c1,?,-9%,-13%,?,5%,11µM*
N/C(=N\OC(=O)c1ccc(Cl)c(Cl)c1)c1ccccn1,?,-22%,-42%,0%,.,?
COc1ccc(C2NC(=O)NC3=C2CCc2ccccc23)cc1 (centres undefined),0%,?,-3%,-4%,-13%,6%
Fc1ccccc1-n1cc(-c2ccccc2)[nH]c1=S,16µM*,7%,10%,0%,3%,2.5µM*
COc1ccc(/C=C2\C(=O)ON=C2c2ccccc2)cc1OC,11µM*,7%,?,-4%,-6%,13µM*
O=C(N/N=C/c1cc2c(cc1Cl)OCO2)c1ccc2c(c1)OCCO2,7%,?,-33%,3%,-5%,-3%
Cc1cccc(NC(=S)N(CCCN2CCOCC2)C(C)c2cc3ccccc3o2)c1C (centres undefined),?,-17%,11%,-1%[9.22 µM],3%,10µM*
Nc1c(-c2cccs2)cnc2c(-c3ccc(F)cc3)cnn12,-20%,?,?,2%,-10%,?
COc1ccc(C(=O)NC(=S)Nc2cc(C)ccn2)cc1[N+](=O)[O-],1µM*,0%,-8%,-2%,1%,?
COc1cc(/C=C/C(=O)/C=C(O)/C=C/c2ccc(O)c(OC)c2)ccc1O,?,?,-16%,2%,?,16µM*!
COc1cc(NC(=O)C2CC(c3ccc(Cl)cc3)=NO2)cc(OC)c1OC (centres undefined),-2%,-1%,-20%,3%,16%,19%
SMILES,Gal4-VP16 FLuc,Chronic BCR inh,Integrin act MD,Mito fusion act,uPA generation,RORgamma inh
CC(C)C(=O)NC(=S)Nc1ccccc1N1CCN(C(=O)c2ccccc2)CC1,-8%,0%,0%,6%,2%,-21%
Cc1ccccc1OCc1nc2ccccc2n1C,?,-1%,-19%,-15%,?,20µM*
Cc1nc2cncnc2n(Cc2ccccc2)c1=O,-1%,.,.,.,.,-9%
C=CCn1nc([N+](=O)[O-])nc1Sc1cccc2cccnc12,?,?,-54%,-6%,-9%,8.9µM*
O=C(NC(=S)Nc1ccc2c(c1)OCCO2)c1ccc(F)cc1Cl,?,?,-9%,-5%,-22%,11µM*
Cc1ccc(CNC(=O)CCC(=O)c2cccs2)cc1,-3%,?,16%,-2%,4%,13µM*
COC(=O)c1ccc(/C=C/c2ccc3cccc(OC)c3n2)cc1,0%,?,-15%,0%,-6%,-44%
CCCNC(=O)c1ccc2snnc2c1,3%,-5%,4%,1%,6%,-42%
O=C(N/N=C/c1ccccn1)c1cc(-c2ccccc2)nc2ccccc12,0.79µM*,?,-28%,7%,?,0.5µM*
COc1ccc(N2CCN(C(=S)Nc3cc(C)ccc3C)CC2)cc1,-18%,2%,15%,-7%,6%,2µM*
CCOc1ccc(-c2n[nH]c(C)c2Oc2ccc(OC)cc2)c(O)c1,5µM*,-2%,-12%,26%,2%,2.2µM*
COc1ccc(NC(=O)c2cccnn2)cc1,-5%,?,-1%,11%,?,0%
Cc1nnc(NC(=O)c2ccc(S(=O)(=O)N3CCCCCC3)cc2)o1,1.3µM*,-11%,-22%,-5%,-5%,0.71µM*
NC(=S)N/N=C/c1cccc(/C=N/NC(N)=S)c1,0%,-2%,22%,2%,-2%,-23%
CC1(C)C[C@@H]2C(=O)CCC3O[C@@]3(C)CCC21 (some centres undefined),5%,.,.,.,.,0%
O=C(CNC(=O)c1ccco1)N=Nc1c(O)n(CCc2ccccc2)c2ccccc12,-4%,?,-34%,7%,1.1µM*,0%
CS(=O)(=O)N(CCc1ccccc1)CC(=O)Nc1ccc(Br)cc1F,-7%,-1%,9%,2%,11%,-4%
Cc1ccc([C@H]2N[C@]3(CCCN(Cc4cccn4C)C3=O)[C@H]3C(=O)N(C)C(=O)[C@@H]23)cc1,.,.,8%,.,.,.
Cc1cc(C)n(-c2nc3sc4c(c3c(=O)[nH]2)CCCC4)n1,1.4µM*,?,.,-1%,.,0.71µM*
COc1ccccc1NC(=S)NNC(=O)c1nn(C)cc1Cl,?,?,3%,-1%,-6%,10µM*
Cn1nc(-c2ccc3c(c2)OCCO3)c2ccccc2c1=O,?,0%,16%,-2%,-9%,-1%
CC1(C)Cc2c(c(N3CCCCC3)[nH]c(=S)c2C#N)CS1,-4%,3%,-10%,3%,5%,0%
Cc1sc2nc(C(C)C)nc(SCC(=O)N3c4ccccc4CC3C)c2c1C (centres undefined),18µM*,?,9%,4%,-2%,8.9µM*
